According to PubChem BioAssay (Tox21):
Values without a mark were called inactive. Results filed as inconclusive are left out. Where a call stands in place of a potency, no number is given. Calls of active or inactive are those of the source. The call rests on the fitted dose curve.

What was measured:
[1] = target: Acetylcholinesterase (Homo sapiens) (UniProt P22303); test: Acetylcholinesterase (AChE) small molecule antagonists: colormetric cell-based qHTS assay (AID 1347395); further: nearly all actives have a fitted effect of over 30% in size
Procedure, shortened: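 Quantitative HTS in attached SH-SY5Y cells: 30 min compound exposure, then 90 min with acetylthiocholine and DTNB at 37 C; colour from thiocholine reports AChE activity.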

[2] = target: Acetylcholinesterase (Homo sapiens) (UniProt P22303); test: Acetylcholinesterase (AChE) small molecule antagonists: enzyme-based qHTS assay (AID 1347397); conditions: Potency: AChE enzyme activity inhibition; outcome: AChE enzyme activity inhibition; further: nearly all actives have a fitted effect of over 55% in size; further: potency means the concentration at half of the fitted maximal effect
Procedure, shortened: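 Recombinant human AChE, dispensed at 50 mU/mL, was preincubated with Tox21 10K compounds or DMSO vehicle for 30 min at room temperature. DTNB plus acetylthiocholine was then added, and thiocholine was measured colorimetrically after a further 10 min.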

[3] = target: Acetylcholinesterase (Homo sapiens) (UniProt P22303); test: Acetylcholinesterase (AChE) small molecule antagonists: fluorescence cell-based qHTS assay (AID 1347398); conditions: Potency: AChE activity; outcome: AChE activity; further: nearly all actives have a fitted effect of over 50% in size
Procedure, shortened: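 Human SH-SY5Y cells were plated overnight at 37 C, exposed to compound for 30 min at 37 C, 5% CO2, then given acetylthiocholine plus Thiolite Green for 40 min at room temperature; thiocholine fluorescence (Ex/Em 490/520 nm) reports endogenous AChE activity.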

[4] = target: Acetylcholinesterase (Homo sapiens) (UniProt P22303); test: Acetylcholinesterase (AChE) small molecule antagonists: enzyme-based qHTS assay with human liver microsomes (AID 1347399); conditions: Potency: qHTS inhibition; outcome: qHTS inhibition; further: nearly all actives have a fitted effect of over 60% in size
Procedure, shortened: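 Recombinant human AChE (50 mU/mL in the enzyme mix) and human liver microsomes (0.25 mg/mL final) were preincubated with compound and NADPH (0.25 mg/mL final) for 30 min at 37 C. Acetylthiocholine/DTNB was then added; thiocholine was read colorimetrically after 10 min at room temperature.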

Chain of Acetylcholinesterase (Homo sapiens) (P22303 whole entry, looked up): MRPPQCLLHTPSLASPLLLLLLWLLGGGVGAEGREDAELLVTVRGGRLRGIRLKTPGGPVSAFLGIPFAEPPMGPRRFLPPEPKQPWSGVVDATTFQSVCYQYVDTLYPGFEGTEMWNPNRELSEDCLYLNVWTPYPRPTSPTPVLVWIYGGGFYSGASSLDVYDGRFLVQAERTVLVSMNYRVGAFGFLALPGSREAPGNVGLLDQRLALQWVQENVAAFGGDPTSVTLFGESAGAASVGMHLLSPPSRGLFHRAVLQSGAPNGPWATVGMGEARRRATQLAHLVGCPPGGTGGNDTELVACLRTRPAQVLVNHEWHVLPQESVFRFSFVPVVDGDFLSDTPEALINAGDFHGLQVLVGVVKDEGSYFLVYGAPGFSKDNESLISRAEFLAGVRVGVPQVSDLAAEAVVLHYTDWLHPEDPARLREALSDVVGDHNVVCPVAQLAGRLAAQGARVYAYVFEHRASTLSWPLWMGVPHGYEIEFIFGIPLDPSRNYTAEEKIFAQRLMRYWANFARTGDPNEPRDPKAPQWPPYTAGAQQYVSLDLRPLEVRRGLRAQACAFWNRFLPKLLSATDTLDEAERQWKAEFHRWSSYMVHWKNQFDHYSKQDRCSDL

| SMILES | Potency [1] | Potency [2] | Potency [3] | Potency [4] |
| --- | --- | --- | --- | --- |
| C[C@]12C=CC(=O)C=C1CC[C@H]1[C@@H]3C[C@@H](O)[C@](O)(C(=O)CO)[C@@]3(C)C[C@H](O)[C@@]12F | inactive | inactive | inactive | inactive |
| O=C1CC(c2ccc(Cl)cc2)CC(=O)N1 | inactive | inactive | inactive | inactive |
| Cc1cc(O)c(C(C)(C)C)cc1Sc1cc(C(C)(C)C)c(O)cc1C | inactive | 28.2 µM (active) | inactive | inactive |
| CCCCCCS | inactive | inactive | inactive | inactive |
| CCCCCC(C)N (stereo not given) | inactive | inactive | inactive | inactive |
| CC(C)CNCC(C)C | inactive | inactive | inactive | inactive |
| COC(=O)c1ccc(C(=O)OC)c(C(=O)OC)c1 | inactive | inactive | inactive | inactive |
| CCC(C)OC(=O)c1ccc(O)cc1 (stereo not given) | inactive | inactive | inactive | inactive |
| CCCCOCCOC(=O)c1ccccc1C(=O)OCCOCCCC | inactive | inactive | inactive | inactive |
| N=c1nc(N2CCCCC2)cc(N)n1O | inactive | inactive | inactive | inactive |
| CC(C)(CO)CO | inactive | inactive | inactive | inactive |
| CCOCCOCCOCC | inactive | inactive | inactive | inactive |
| C=CCc1ccc(O)c(OC)c1 | inactive | inactive | inactive | inactive |
| C[C@@H](O)C(=O)O | inactive | inactive | inactive | inactive |
| O=c1[nH]c(=O)n([C@H]2C[C@H](O)[C@@H](CO)O2)cc1C(F)(F)F | inactive | inactive | inactive | inactive |
| CCN(CCC#N)c1ccccc1 | inactive | inactive | inactive | inactive |
| CCc1ccc(O)cc1 | inactive | inactive | inactive | inactive |
| CCOC(=O)NCCOc1ccc(Oc2ccccc2)cc1 | inactive | inactive | inactive | inactive |
| CCC(=O)Nc1ccc(O)cc1 | inactive | inactive | inactive | inactive |
| CCn1ccnc1CC1COc2ccccc2O1 (stereo not given) | inactive | inactive | inactive | inactive |
| CCC(=O)c1c(O)cc(O)cc1O | inactive | inactive | inactive | inactive |
| CS(C)(=O)=O | inactive | inactive | inactive | inactive |
| CCCCC(CC)COC(=O)c1ccccc1C(=O)O (stereo not given) | inactive | inactive | inactive | inactive |
| O=C1OC(=O)C2CC=CCC12 (stereo not given) | inactive | inactive | inactive | inactive |
| COC(C)COC(C)COC(C)CO (stereo not given) | inactive | inactive | inactive | inactive |
| O=C(O)Cc1c(Cl)ccc(Cl)c1Cl | inactive | inactive | inactive | inactive |
| C[C@]12CCC(=O)C=C1CC[C@@H]1[C@@H]2[C@@H](O)C[C@@]2(C)[C@H]1CC[C@]2(O)C(=O)COC(=O)CCC(=O)O | inactive | inactive | inactive | inactive |
| CC(C)OP(=O)(CP(=O)(OC(C)C)OC(C)C)OC(C)C | inactive | inactive | inactive | inactive |
| Nc1ccc2cc(S(=O)(=O)O)cc(O)c2c1 | inactive | inactive | inactive | inactive |
| O=C1Nc2ccc([N+](=O)[O-])cc2C1=O | inactive | inactive | inactive | inactive |
